{
  "source": "PubChem BioAssay (Tox21)",
  "note": "Several values for one entry are separate records, joined by “and”; a condition that tells them apart may be missing. Equal entries are not always repeated. Inconclusive results are not listed. Where a call stands in place of a potency, no number is given. Some compounds were tested as several samples or in several runs, with calls that do not always agree. Activity calls are given as the source filed them. Calls come from the whole dose curve; as a rule, active = well fitted inhibition curve with a large enough effect in the repeat runs; inconclusive = weak or mixed curves; inactive = flat fitted curve, though single readings scatter. Potency is the fitted concentration of half-maximal effect.",
  "data": [
    {"assay": "qHTS assay to identify small molecule HDAC inhibitors (AID 1259364); note: nearly all actives have a fitted effect of over 45% in size", "conditions": "HCT-116 HDAC-Glo I/II luminescence, 2 h; series mostly up to 92.4 µM", "source_text": "U.S. Tox21 Program National Center for Advancing Translational Sciences [NCATS] NIH Chemical Genomics Center [NCGC] U.S. Environmental Protection Agency [EPA] National Institutes of Environmental Health Sciences [NIEHS] National Toxicology Program [NTP] U.S. Food and Drug Administration [FDA] Tox21 Assay Overview: Histone deacetylases (HDACs) are a group of epigenetic enzymes that regulate gene expression by histone deacetylation. HDACs are capable of introducing epigenetic modifications and such aberrations contribute to the onset and progression of several human diseases, thus making HDACs a popular therapeutic target. For identifying endogenous class I/II HDAC inhibitors a homogenous, luminogenic HDAC I/II cell based assay was used to measure the relative activity of class I and II HDACs from cells. Wild type HCT-116 cells were used to screen Tox21 libraries for identifying class I/II HDAC inhibitors.\nTox21 Assay Protocol Summary: HCT-116 cells were dispensed at 1,500 per well in 5uL of culture medium into white solid bottom 1536-well plates (Greiner Bio-One, Monroe, NC) using a Multidrop Combi (Thermo Scientific, Waltham, MA) dispenser. The assay plates were incubated at 37 C and 5% CO2 for an overnight, and then 23nL of compounds dissolved in DMSO and positive control were transferred using a Pintool station (Wako, San Diego, CA). The assay plates were incubated at 37C and 5% CO2 for 2hr. After compound treatment, 4uL of HDAC-Glo reagent (Promega Corporation, Madison, WI) was added to each well of the assay plates using Flying Reagent Dispenser (FRD, Aurora Discovery, San Diego, CA) and incubated the assay plates at room temperature for 30min. The luminescence signal was quantified using a ViewLux plate reader (Perkin Elmer, Shelton, CT).", "values": [
      {"smiles": "CCOc1ccc2c(c1)C(C)=CC(C)(C)N2", "Potency": "inactive"},
      {"smiles": "c1cnc2cc3c(cc2n1)C1CNCC3C1", "Potency": "inactive"},
      {"smiles": "CCN(CC)c1ccc2c(C)cc(=O)oc2c1", "Potency": "inactive"},
      {"smiles": "NC(=Nc1ccccc1)Nc1ccccc1", "Potency": "686 nM (active) and inactive"},
      {"smiles": "O", "Potency": "inactive"},
      {"smiles": "NCCO", "Potency": "inactive"},
      {"smiles": "COc1ccc(COC(C)=O)cc1", "Potency": "inactive"},
      {"smiles": "CC(C)(C)NCC(O)c1cc(O)cc(O)c1", "note": "(stereo not given)", "Potency": "inactive"},
      {"smiles": "Cc1cccc([N+](=O)[O-])c1C(=O)O", "Potency": "inactive"},
      {"smiles": "c1ccc2c(c1)CCCC2C1=NCCN1", "note": "(stereo not given)", "Potency": "inactive"},
      {"smiles": "CCn1c2ccccc2c2cc(N)ccc21", "Potency": "inactive and 27.3 µM (active)"},
      {"smiles": "CC[C@]1(O)C[C@@H]2CN(CCc3c([nH]c4ccccc34)[C@@](C(=O)OC)(c3cc4c(cc3OC)N(C)[C@H]3[C@@](O)(C(=O)OC)[C@H](OC(C)=O)[C@]5(CC)C=CCN6CC[C@]43[C@@H]65)C2)C1", "Potency": "inactive"},
      {"smiles": "Cc1ccnc2c1NC(=O)c1cccnc1N2C1CC1", "Potency": "inactive"},
      {"smiles": "Nc1cc(Cl)c(-c2cc(Cl)c(N)cc2Cl)cc1Cl", "Potency": "inactive"},
      {"smiles": "CN1C(=O)c2ccc([N+](=O)[O-])cc2C1=O", "Potency": "inactive"},
      {"smiles": "CC(C)(C)NC(=O)[C@@H]1CN(Cc2cccnc2)CCN1C[C@@H](O)C[C@@H](Cc1ccccc1)C(=O)N[C@H]1c2ccccc2C[C@H]1O", "Potency": "inactive"},
      {"smiles": "CC(=O)CC(=O)Nc1ccc2[nH]c(=O)[nH]c2c1", "Potency": "inactive"},
      {"smiles": "Cc1cc(OCCOCC[N+](C)(C)Cc2ccccc2)ccc1C(C)(C)CC(C)(C)C", "Potency": "inactive"},
      {"smiles": "Cc1ccc(-c2cc(C(F)(F)F)nn2-c2ccc(S(N)(=O)=O)cc2)cc1", "Potency": "inactive"},
      {"smiles": "O=C1CC2(CCCC2)CC(=O)N1CCCCN1CCN(c2ncccn2)CC1", "Potency": "inactive"},
      {"smiles": "O=c1n(CC2CO2)c(=O)n(CC2CO2)c(=O)n1CC1CO1", "note": "(stereo not given)", "Potency": "inactive"},
      {"smiles": "Cc1occc(=O)c1OC(=O)C(C)C", "Potency": "inactive"},
      {"smiles": "CCOc1ccccc1C(N)=O", "Potency": "inactive"},
      {"smiles": "CCC(C)(C)C(=O)O[C@H]1C[C@@H](C)C=C2C=C[C@H](C)[C@H](CC[C@@H]3C[C@@H](O)CC(=O)O3)[C@H]21", "Potency": "inactive"},
      {"smiles": "CC(=O)O[C@]1(C(C)=O)CC[C@H]2[C@@H]3C[C@H](C)C4=CC(=O)CC[C@]4(C)[C@H]3CC[C@@]21C", "Potency": "inactive"},
      {"smiles": "O=Cc1ccc(Cl)cc1", "Potency": "inactive"},
      {"smiles": "O=C(O[C@@H]1Cc2c(O)cc(O)cc2O[C@@H]1c1cc(O)c(O)c(O)c1)c1cc(O)c(O)c(O)c1", "Potency": "inactive"},
      {"smiles": "CCCN[C@H]1CCc2nc(N)sc2C1", "Potency": "inactive"},
      {"smiles": "CC(C)(O)CCC(C)(C)O", "Potency": "inactive"},
      {"smiles": "CC(C)CCCCCCc1ccc(O)cc1", "Potency": "inactive"},
      {"smiles": "CC(C)(C)c1ccc(O)c(C(C)(C)C)c1", "Potency": "inactive"},
      {"smiles": "BrC1CCC(Br)C(Br)CCC(Br)C(Br)CCC1Br", "note": "(stereo not given)", "Potency": "inactive"},
      {"smiles": "CCN(CC)C(=O)Nc1ccc(OCC(O)CNC(C)(C)C)c(C(C)=O)c1", "note": "(stereo not given)", "Potency": "inactive"},
      {"smiles": "Cc1cc(C(C)(C)C)c(O)c(C(C)(C)C)c1", "Potency": "inactive"},
      {"smiles": "COc1ccc(CCN2CCC(Nc3nc4ccccc4n3Cc3ccc(F)cc3)CC2)cc1", "Potency": "inactive"},
      {"smiles": "Nc1cc(S(=O)(=O)O)cc2cc(S(=O)(=O)O)cc(O)c12", "Potency": "inactive"},
      {"smiles": "CC(COc1ccccc1)N(CCCl)Cc1ccccc1", "note": "(stereo not given)", "Potency": "inactive"},
      {"smiles": "c1ccc2c(c1)-c1cccc3c1c-2cc1ccccc13", "Potency": "inactive"},
      {"smiles": "O=C(Nc1ccccc1SSc1ccccc1NC(=O)c1ccccc1)c1ccccc1", "Potency": "27.4 µM (active) and 19.3 µM (active)"},
      {"smiles": "CCC(CO)(CO)COCC(CC)(CO)CO", "Potency": "inactive"}
    ]}
  ]
}
